# PAX8 inh HTS: lowers PAX8-driven luciferase in RMG-I cells | RMG-I TPO-luciferase reporter, SteadyGlo, 24 h | inhibition, % at 12.6 µM | 360,000 tested, 1.2% active | AID 652154;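 active = mean replicate inhibition at least 60% with every replicate also reaching 60%; inconclusive = only one of the two criteria is met; inactive = mean below 60% and not all replicates reaching 60%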;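 also: luciferase light reporting Pax8 driven TPO promoter activity; plate controls were median of neutral control wells for no effect and mitoxantrone controls for full effect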
# EWS-Fli inh: blocks EWS/Fli oncoprotein-driven transcription | A673 NR0B1-luciferase reporter, viability-normalised | inhibition, % at 12.6 µM | 350,000 tested, 0.67% active;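 active = mean inhibition of at least 50% after viability correction, with every replicate also passing that limit; inconclusive = mean reaches 50% but only one of two replicates passes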;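 also: firefly luciferase signal divided by Alamar Blue viability fluorescence both relative to DMSO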
# Env fusion inh: inhibitors of HIV Env-mediated cell fusion. HeLa-JRFL Env/CEM21 cell fusion, luciferase. inhibition, % at 12.3 µM. 360,000 tested, 1.1% active. AID 651610;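 active = mean replicate inhibition score of at least 50 and every replicate individually at or above 50; inconclusive = only one of the two criteria met; inactive = mean below 50 and not all replicates reaching 50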;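 also: 0% = plate neutral controls and 100% = maraviroc near 300 nM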
# CFTR F508del cor: correctors of CFTR F508del function in bronchial epithelial cells; 350,000 tested, 0.36% active; activity (quench increase), % at 7.58 µM; CFBE cells, YFP halide quenching; stimulated with forskolin plus potentiator P3; % fluorescence drop versus neutral controls;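 active = mean added fluorescence quench of at least 8% versus neutral control, with both replicates also reaching 8%; inconclusive = only one of the mean or replicate conditions met; inactive = mean below 8% and not both replicates reaching 8%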;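 also: cells transiently co-express mutant CFTR-F508del with the halide-sensitive YFP; corrector assay measuring rescue of mutant channel to the surface after 24 h compound exposure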
# FXN GAA850 act: activators of GAA850 frataxin (FXN) promoter. activation, % at 6 µM. HEK293 lucGAA850 FXN promoter luciferase reporter, 24 h; percent of 10 µM SAHA response. 360,000 tested, 0.56% active;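 active = activation above the average of all compounds screened plus 3 SD, cutoff fixed separately per campaign, cut at about 7.5% in these data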;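 also: 0% = DMSO wells and 100% = 10 µM SAHA wells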
# GAA30 counter: activates GAA30 frataxin promoter, counter-screen for GAA850 activators | shares compounds with FXN GAA850 act | HEK293 lucGAA30 FXN promoter luciferase, 24 h; DMSO = 0%, 5 µM ipriflavone = 100% | activation, % at 6 µM | 1,900 tested, 66% active;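 active = mean activation above the mean of solvent-only control wells plus 3 SD, cut at about 22% in these data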;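 also: counterscreen of GAA850 promoter hits where activity marks nonselective or luminescence artifacts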
# FXN GAA850 conf: confirmation of GAA850 frataxin (FXN) promoter activators. shares compounds with FXN GAA850 act. HEK293 lucGAA850 FXN promoter luciferase reporter, 24 h; 100% = activation by SAHA. 1,900 tested, 86% active. activation, % at 6 µM;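 active = mean activation above a set limit taken from the primary screen, cut at about 8% in these data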;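 also: 0% = DMSO wells and 100% = 10 µM SAHA wells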
# Numbers without * were called inactive; ? = inconclusive; . = not tested or not shown; [ ] = another dose, or the depositor's remark. In the library only some 2.5% were active in any assay of this set; here they are far more common.
SMILES,PAX8 inh HTS,EWS-Fli inh,Env fusion inh,CFTR F508del cor,FXN GAA850 act,GAA30 counter,FXN GAA850 conf
CCOC(=O)[C@]12CCCC=C1N(Cc1ccccc1)C(=O)[C@H](CC(=O)N1CCN(C(=O)c3ccco3)CC1)C2,71*,-8,-5,0,.,.,.
CCCN1C(=O)S/C(=C/c2ccc(N3CCOCC3)o2)C1=O,-21,-98,3,-2,6,.,.
O=c1cc(-c2ccccc2)[nH]c2cc(Cl)ccc12,15,59*,-146,4,1,.,.
COc1ccc(-c2cnnc(N/N=C/c3ccc(-c4ccc([N+](=O)[O-])cc4)o3)n2)cc1,12,53*,-276,-2,-5,.,.
O=C(C[C@H]1CC[C@@H]2[C@H](COC[C@@H](O)CN2Cc2nccs2)O1)NCc1ccc(Oc2ccccc2)cc1,.,.,.,-1,.,.,.
COC(=O)c1cc(NC(=O)c2cc3ccccc3o2)cc(C(=O)OC)c1,-17,8,-14,1,2,.,.
COc1ccccc1/C=C/C(=O)c1ccccc1,-83,-70,-19,-1,7.6*,87*,33*
O=c1cc(-c2ccccc2)[nH]c2ccc(F)cc12,11,58*,-5,8.6*,0,.,.
O=S(=O)(c1ccc(F)cc1)N1CCCCN2[C@@H](CO)[C@H](c3ccc(C#CC4CCCC4)cc3)[C@@H]2C1,30,18,.,-4,.,.,.
COCC(=O)N1CC2(C1)[C@@H](c1ccc(-c3ccccc3)cc1)[C@H](CO)N2C(=O)COC,.,-1,.,0,.,.,.
C[C@@H]1CN([C@H](C)CO)C(=O)c2cccc(NC(=O)Nc3ccc4c(c3)OCO4)c2O[C@H]1CN(C)C(=O)Nc1cccc2ccccc12,2,-4,-81[16.7 µM],0,.,.,.
CCOC(=O)c1c(CN2CCN(CCO)CC2)n(C)c2cc(Br)c(OC)cc12,.,.,14,.,8.2*,23*,18*
CCOC(=O)c1c(C(F)(F)F)cc(-c2ccc(F)cc2)nc1C,0,.,.,.,-1,.,.
CCn1c(SCC(=O)NCCc2ccc(OC)c(OC)c2)nc2c([nH]c3ccccc32)c1=O,5,16,70*,2,14*,26*,8.2*
CCCCN(C(C)=O)c1ccc2c(c1)C1CC2CCN1C(=O)OCc1ccccc1 (centres undefined),29,5,63*,5,-1,.,.
Cc1cccc(/C=N/NC(=O)c2cccc(NC(=O)c3ccccc3)c2)n1,5,-7,-6,0,1,.,.
CCOC(=O)c1c(NC(=O)C2C3CCC(O3)C2C(=O)O)sc(C)c1-c1ccc(C)cc1 (centres undefined),.,.,.,.,-1,.,.
COc1ccc(NC(=O)Nc2cccc3c2O[C@@H](CN(C)C(=O)Nc2cccc4ccccc24)[C@H](C)CN([C@H](C)CO)C3=O)cc1,-30,-15,-30[16.7 µM],1,.,.,.
Cn1c(SCc2ccccc2)nc(N)c(N=O)c1=O,59,20,-27,1,11*,-10,19*
CCOc1ccc(NC(=O)Cc2ccccc2)cc1,-89,.,.,.,8.4*,82*,31*
Fc1cccc(-n2cc(-c3ccccc3)c3c(=S)nc[nH]c32)c1,34,.,5,6,7.9*,-12,19*
O=C(C[C@@H]1CC[C@@H]2[C@H](COC[C@@H](O)CN2Cc2nccs2)O1)NCc1ccc(Oc2ccccc2)cc1,.,.,.,2,.,.,.
COc1cccc(CN2CCC2(C)C(=O)Nc2cccc(NS(C)(=O)=O)c2)c1OC (centres undefined),41,-6,-22,2,-2,.,.
O=C(Nc1ccccc1[N+](=O)[O-])C1=C(O)CCn2c1nc1ccccc12,.,.,.,.,9.2*,11,16*
Cc1cc(C)n2nc(-c3cccc(Br)c3)cc2n1,6,-76,-84,-4,9.1*,107*,44*
SMILES,PAX8 inh HTS,EWS-Fli inh,Env fusion inh,CFTR F508del cor,FXN GAA850 act,GAA30 counter,FXN GAA850 conf
COc1ccc(-c2[nH]c3ccccc3c2SCCNC(=O)c2ccccc2)cc1,.,1,.,-4,22*,2,5
Fc1ccc(-n2cc(-c3ccccc3)c3c(=S)nc[nH]c32)cc1,-10,39,12,1,8.5*,-11,14*
COc1ccccc1/C=C/C(=O)c1ccc(Cl)cc1,.,.,-34,.,3,.,.
CCC(=O)N1CC2(CN(C(=O)Nc3ccc(F)cc3)C2)c2c([nH]c3cc(OC)ccc23)[C@@H]1CO,-20,-6,.,-2,.,.,.
COc1ccc(CCNC(=O)CCCCC(=O)NCCc2ccc(OC)cc2)cc1,28,5,-3,2,2,.,.
COC(=O)C1=CN(c2ccc(OC)cc2)C(N)=C(C#N)C1c1ccccc1F (centres undefined),18,43,0,-3,.,.,.
CCCn1cnc2c(cnn2-c2ccc(F)cc2)c1=O,.,.,.,.,10.0*,59*,18*
COc1ccc(CN2CCC2(C)C(=O)Nc2cccc(NS(C)(=O)=O)c2)c2ccccc12 (centres undefined),5,5,?,3,17*,8,19*
C/C(=C\c1ccc(N)cc1)c1nc2ccccc2[nH]1,-158,-121,-134,2,3,.,.
Cc1c(C(=O)OCCOC(C)C)[nH]c2c1C(=O)CC(c1ccco1)C2 (centres undefined),.,.,.,.,0,.,.
COc1ccccc1C(=O)NC(=S)/C=C1/N(C)c2ccccc2C1(C)C,28,7,.,10.0*,-2,.,.
COC(=O)Nc1ccc(OCc2ccccc2)cc1,.,-104,.,5,10.0*,89*,32*
Oc1ccccc1C(Nc1nccs1)c1ccc2cccnc2c1O (centres undefined),59,-6,60*,2,-7,.,.
CCOC(=O)c1c(NC(=O)c2cccnc2Cl)sc(C(=O)N(C)C)c1C,-4,.,1,.,10*,10,7
C[C@@H]1CN([C@H](C)CO)C(=O)c2cccc(NS(=O)(=O)c3cccs3)c2O[C@@H]1CN(C)Cc1ccc(Cl)c(Cl)c1,28,-5,90*[16.7 µM],1,.,.,.
COc1cccc(/C=C/C(=O)c2ccc3c(c2)OCCO3)c1OC,-144,-107,-79,-6,7.9*,98*,39*
C=CCNC(=O)c1c(Br)cnn1-c1ccc(C)cc1,-141,-131,-1,2,8.2*,105*,33*
CC(C)(C)N(Cc1ccccc1)C(=O)c1cc2ccccc2o1,-16,19,19,10.0*,1,.,.

# High-throughput results (PubChem)
